In PubChem BioAssay (Tox21):
A number with no mark means an inactive call. Inconclusive results are not listed. Entries that show only a call come without a potency. Active and inactive are the calls of the source. The call rests on the fitted dose curve; in most records, active means well fitted curve in the direction sought with a large enough effect in the repeat runs; inconclusive means weak or mixed curves; inactive means no such curve, though single readings can be large; an effect the other way counts as inactive or inconclusive.

What was measured:
[1] = A CellTox Green Cytotoxicity Assay to monitor cytotoxicity in HEK293 cells - 40 hour (AID 1224871); further: nearly all actives have a fitted effect of over 45% in size
In short: (§1)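 Fluorescence from a DNA-binding dye excluded by viable cells was measured repeatedly in the same HEK293 wells (600 cells/well) during continuous compound exposure at 37 C. Each assay gives one read point: 0, 8, 16, 24, 32 or 40 h.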

[2] = qHTS RealTime-Glo MT Cell Viability Assay in HEK293 cells - 16 hour (AID 1224872); further: nearly all actives have a fitted effect of over 50% in size; further: potency means the concentration at half of the fitted maximal effect
In short: (§2)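 Tox21 10K qHTS, HEK293, 600 cells/well, RealTime-Glo reagent co-dispensed with cells; 5 h preincubation, compound by pintool, 37 C, luminescence at 0–40 h.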

[3] = qHTS RealTime-Glo MT Cell Viability Assay in HepG2 cells - 8 hour (AID 1224873); further: nearly all actives have a fitted effect of over 55% in size
In short: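 Real-time viability: cells seeded at 600 per well together with NanoLuc and cell-permeant prosubstrate, compounds added after 5 h incubation. Luminescence tracked at 0, 8, 16, 24, 32 and 40 h of exposure.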

[4] = qHTS RealTime-Glo MT Cell Viability Assay in HEK293 cells - 40 hour (AID 1224874); details: RealTime-Glo luminescence; max response: active compounds read low; further: nearly all actives have a fitted effect of over 50% in size; further: potency means the concentration at half of the fitted maximal effect
In short: (§3)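 Luminescence, which tracks viable cell number through reduction of the prosubstrate to a NanoLuc substrate, was read over continuous 37 C culture. Cells (600/well) were premixed with reagent and rested 5 h before 23 nL of compound in DMSO was pinned.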

[5] = A CellTox Green Cytotoxicity Assay to monitor cytotoxicity in HEK293 cells - 24 hour (AID 1224875); further: series mostly up to about 77 µM; nearly all actives have a fitted effect of over 45% in size
In short: as §1

[6] = A CellTox Green Cytotoxicity Assay to monitor cytotoxicity in HepG2 cells - 24 hour (AID 1224878); further: nearly all actives have a fitted effect of over 45% in size
In short: (§4)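 Real-time cytotoxicity: fluorescence of a cell-impermeant cyanine dye binding DNA of dead HepG2 cells, measured repeatedly (0–40 h) during compound exposure at 37 C. Cells seeded 600/well with reagent, dosed after 5 h.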

[7] = qHTS RealTime-Glo MT Cell Viability Assay in HEK293 cells - 0 hour (AID 1224880); further: nearly all actives have a fitted effect of over 45% in size; further: potency means the concentration at half of the fitted maximal effect
In short: as §3

[8] = A CellTox Green Cytotoxicity Assay to monitor cytotoxicity in HEK293 cells - 32 hour (AID 1224881); further: nearly all actives have a fitted effect of over 40% in size
In short: as §1

[9] = A CellTox Green Cytotoxicity Assay to monitor cytotoxicity in HepG2 cells - 0 hour (AID 1224882); further: nearly all actives have a fitted effect of over 35% in size
In short: as §4

[10] = A CellTox Green Cytotoxicity Assay to monitor cytotoxicity in HEK293 cells - 8 hour (AID 1224884); further: nearly all actives have a fitted effect of over 35% in size
In short: as §1

[11] = qHTS RealTime-Glo MT Cell Viability Assay in HepG2 cells - 16 hour (AID 1224885); further: nearly all actives have a fitted effect of over 50% in size
In short: (§5)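 Cells + NanoLuc/prosubstrate dispensed (600 cells/well) → 5 h at 37 C/5% CO2 → compounds in DMSO transferred → 40 h incubation at 37 C, luminescence read at 0, 8, 16, 24, 32, 40 h.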

[12] = qHTS RealTime-Glo MT Cell Viability Assay in HEK293 cells - 24 hour (AID 1224886); further: nearly all actives have a fitted effect of over 50% in size; further: potency means the concentration at half of the fitted maximal effect
In short: as §2

[13] = A CellTox Green Cytotoxicity Assay to monitor cytotoxicity in HEK293 cells - 16 hour (AID 1224888); further: nearly all actives have a fitted effect of over 35% in size
In short: as §1

[14] = qHTS RealTime-Glo MT Cell Viability Assay in HepG2 cells - 0 hour (AID 1224889); further: nearly all actives have a fitted effect of over 50% in size; further: potency means the concentration at half of the fitted maximal effect
In short: as §5

[15] = A CellTox Green Cytotoxicity Assay to monitor cytotoxicity in HepG2 cells - 16 hour (AID 1224876); further: nearly all actives have a fitted effect of over 45% in size
In short: as §4

[16] = qHTS RealTime-Glo MT Cell Viability Assay in HepG2 cells - 32 hour (AID 1224877); further: nearly all actives have a fitted effect of over 55% in size
In short: as §5

[17] = A CellTox Green Cytotoxicity Assay to monitor cytotoxicity in HepG2 cells - 40 hour (AID 1224879); further: nearly all actives have a fitted effect of over 40% in size
In short: as §4

[18] = A CellTox Green Cytotoxicity Assay to monitor cytotoxicity in HepG2 cells - 32 hour (AID 1224883); further: nearly all actives have a fitted effect of over 50% in size
In short: as §4

[19] = qHTS RealTime-Glo MT Cell Viability Assay in HEK293 cells - 8 hour (AID 1224887)
In short: as §3

SMILES: Oc1ccc(CCNCCCCCCNCCc2ccccc2)cc1O
- Potency [1]: inactive
- Potency [2]: 23.9 µM (active)
- outcome [3]: inactive
- Potency [4]: 23.9 µM (active)
- Potency [5]: inactive
- Potency [6]: inactive
- Potency [7]: inactive
- Potency [8]: inactive
- Potency [9]: inactive
- Potency [10]: inactive
- outcome [11]: inactive
- Potency [12]: 23.9 µM (active)
- Potency [13]: inactive
- Potency [14]: inactive

SMILES: CCCC1CCCC(=O)O1 (stereo unspecified)
- Potency [2]: inactive
- outcome [3]: inactive
- max response [4]: 0.877%
- Potency [5]: inactive
- Potency [15]: inactive
- Potency [16]: inactive
- Potency [6]: inactive
- Potency [17]: inactive
- Potency [7]: inactive
- Potency [8]: inactive
- Potency [9]: inactive
- Potency [18]: inactive
- Potency [10]: inactive
- Potency [12]: inactive
- Potency [19]: inactive
- Potency [13]: inactive
- Potency [14]: inactive

SMILES: CCCCCCCCCCCCSC#N
- Potency [2]: inactive
- max response [4]: 0.323%
- Potency [5]: inactive
- Potency [15]: inactive
- Potency [16]: inactive
- Potency [6]: inactive
- Potency [17]: inactive
- Potency [7]: inactive
- Potency [8]: inactive
- Potency [9]: inactive
- Potency [18]: inactive
- Potency [10]: inactive
- outcome [11]: inactive
- Potency [12]: inactive
- Potency [19]: inactive
- Potency [13]: inactive
- Potency [14]: inactive

SMILES: O=[N+]([O-])c1ccc(Cl)cc1Cl
- Potency [1]: inactive
- Potency [2]: inactive
- max response [4]: 2.44%
- Potency [5]: inactive
- Potency [15]: inactive
- Potency [16]: inactive
- Potency [17]: inactive
- Potency [7]: inactive
- Potency [8]: inactive
- Potency [9]: inactive
- Potency [18]: inactive
- Potency [10]: inactive
- outcome [11]: inactive
- Potency [12]: inactive
- Potency [19]: inactive
- Potency [13]: inactive
- Potency [14]: inactive

SMILES: Cc1c(Nc2ncccc2C(=O)O)cccc1C(F)(F)F
- Potency [2]: inactive
- outcome [3]: inactive
- max response [4]: 0.365%
- Potency [5]: inactive
- Potency [15]: inactive
- Potency [16]: inactive
- Potency [17]: inactive
- Potency [7]: inactive
- Potency [9]: inactive
- Potency [18]: inactive
- Potency [10]: inactive
- outcome [11]: inactive
- Potency [12]: inactive
- Potency [19]: inactive
- Potency [13]: inactive
- Potency [14]: inactive

SMILES: CCCCCCOC(=O)c1ccccc1
- Potency [1]: inactive
- Potency [2]: inactive
- outcome [3]: inactive
- Potency [5]: inactive
- Potency [15]: inactive
- Potency [16]: inactive
- Potency [6]: inactive
- Potency [7]: inactive
- Potency [8]: inactive
- Potency [9]: inactive
- Potency [18]: inactive
- Potency [10]: inactive
- outcome [11]: inactive
- Potency [12]: inactive
- Potency [19]: inactive
- Potency [13]: inactive
- Potency [14]: inactive

SMILES: CCc1cnc(C(=O)O)c(C(=O)O)c1
- Potency [1]: inactive
- Potency [2]: inactive
- max response [4]: 5.23%
- Potency [5]: inactive
- Potency [15]: inactive
- Potency [16]: inactive
- Potency [17]: inactive
- Potency [7]: inactive
- Potency [8]: inactive
- Potency [9]: inactive
- Potency [18]: inactive
- Potency [10]: inactive
- outcome [11]: inactive
- Potency [12]: inactive
- Potency [19]: inactive
- Potency [13]: inactive
- Potency [14]: inactive

SMILES: CC(=O)OCC(=O)[C@@]1(O)CC[C@H]2[C@@H]3CCC4=CC(=O)C=C[C@]4(C)[C@@]3(F)[C@@H](O)C[C@@]21C
- Potency [1]: inactive
- Potency [2]: inactive
- outcome [3]: inactive
- max response [4]: -21.2%
- Potency [5]: inactive
- Potency [15]: inactive
- Potency [16]: inactive
- Potency [6]: inactive
- Potency [7]: 7.56 µM (active)
- Potency [8]: inactive
- Potency [9]: inactive
- Potency [18]: inactive
- Potency [10]: inactive
- Potency [12]: inactive
- Potency [19]: inactive
- Potency [13]: inactive
- Potency [14]: 3.01 µM (active)

SMILES: O=C(O)CCc1nc2ccccc2[nH]1
- Potency [1]: inactive
- Potency [2]: inactive
- outcome [3]: inactive
- max response [4]: 11%
- Potency [5]: inactive
- Potency [16]: inactive
- Potency [6]: inactive
- Potency [17]: inactive
- Potency [7]: inactive
- Potency [8]: inactive
- Potency [9]: inactive
- Potency [18]: inactive
- Potency [10]: inactive
- outcome [11]: inactive
- Potency [12]: inactive
- Potency [19]: inactive
- Potency [13]: inactive
- Potency [14]: inactive

SMILES: FC(F)(Cl)C(F)(Cl)Cl
- Potency [1]: inactive
- Potency [2]: inactive
- outcome [3]: inactive
- max response [4]: 10.2%
- Potency [5]: inactive
- Potency [15]: inactive
- Potency [16]: inactive
- Potency [6]: inactive
- Potency [7]: inactive
- Potency [8]: inactive
- Potency [9]: inactive
- Potency [18]: inactive
- Potency [10]: inactive
- Potency [12]: inactive
- Potency [19]: inactive
- Potency [13]: inactive
- Potency [14]: inactive

SMILES: C=CC(C)CCC=C(C)C (stereo unspecified)
- Potency [1]: inactive
- Potency [2]: inactive
- outcome [3]: inactive
- max response [4]: 0.513%
- Potency [5]: inactive
- Potency [16]: inactive
- Potency [6]: inactive
- Potency [17]: inactive
- Potency [7]: inactive
- Potency [9]: inactive
- Potency [18]: inactive
- Potency [10]: inactive
- outcome [11]: inactive
- Potency [12]: inactive
- Potency [19]: inactive
- Potency [13]: inactive
- Potency [14]: inactive

SMILES: CCCCCCCCCCCCN1CCOCC1
- Potency [1]: inactive
- Potency [2]: inactive
- outcome [3]: inactive
- max response [4]: 4.57%
- Potency [5]: inactive
- Potency [15]: inactive
- Potency [16]: inactive
- Potency [6]: inactive
- Potency [8]: inactive
- Potency [9]: inactive
- Potency [18]: inactive
- Potency [10]: inactive
- outcome [11]: inactive
- Potency [12]: inactive
- Potency [19]: inactive
- Potency [13]: inactive
- Potency [14]: inactive

SMILES: CC(CN=Cc1ccccc1O)N=Cc1ccccc1O (stereo unspecified)
- Potency [2]: inactive
- outcome [3]: inactive
- max response [4]: 0.376%
- Potency [5]: inactive
- Potency [15]: inactive
- Potency [16]: inactive
- Potency [17]: inactive
- Potency [7]: inactive
- Potency [8]: inactive
- Potency [9]: inactive
- Potency [18]: inactive
- Potency [10]: inactive
- outcome [11]: inactive
- Potency [12]: inactive
- Potency [19]: inactive
- Potency [13]: inactive
- Potency [14]: inactive

SMILES: CC/C=C/CCO
- Potency [1]: inactive
- Potency [2]: inactive
- outcome [3]: inactive
- max response [4]: -11.5%
- Potency [5]: inactive
- Potency [15]: inactive
- Potency [16]: inactive
- Potency [6]: inactive
- Potency [17]: inactive
- Potency [7]: inactive
- Potency [9]: inactive
- Potency [18]: inactive
- Potency [10]: inactive
- outcome [11]: inactive
- Potency [12]: inactive
- Potency [19]: inactive
- Potency [13]: inactive
- Potency [14]: inactive
